From PubChem BioAssay (EPA / NIEHS)
Records with an inconclusive call do not appear. Activity calls are given as the source filed them. How the source made its calls: active means hit-call score of the fitted dose curve at least 0.9, where 1 is the maximum; inconclusive means response in the unintended direction; inactive means score below 0.9.

read-out: xenobiotic metabolism (CYP1A1), CYP1A1 (gene 1543); assay: CLD_CYP1A1_24hr: CellzDirect (CLD) Gene Expression Assay for xenobiotic metabolism (CYP1A1) at 24 hours (AID 2283673)
Method: CLD_24hr is a cell-based, multiplexed-readout assay that uses hepatocyte, a human liver primary cell, with measurements taken at 24 hours after chemical dosing in a 96-well plate.CLD_CYP1A1_24hr is one of 16 assay component(s) measured or calculated from the CLD_24hr assay. It is designed to make measurements of mRNA induction, a form of inducible reporter, as detected with chemiluminescence signals by Quantitative Nuclease Protection Assay (qNPA) technology.Data from the assay component CLD_CYP1A1_24hr was analyzed at the endpoint, CLD_CYP1A1_24hr, in the positive analysis fitting direction relative to DMSO as the negative control and baseline of activity. Using a type of inducible reporter, gain-of-signal activity can be used to understand changes in the reporter gene as they relate to the gene CYP1A1. Furthermore, this assay endpoint can be referred to as a primary readout. To generalize the intended target to other relatable targets, this assay endpoint is annotated to the cyp intended target family, where subfamily is xenobiotic metabolism.
Human hepatocyte cultures were treated daily for two consecutive days with fresh dosing solutions containing appropriate concentrations of the 320 ToxCast chemicals (chemical identities were blinded to CellzDirect and other ToxCast collaborators), vehicle control (0.2% DMSO), and positive control inducers as summarized in Table 1. Due to the large number of treatment groups and chemicals examined, the ToxCast chemicals were divided into two groups (spanning two independent cultures of hepatocytes from separate donor preparations (Hu778: ToxCast plates 1 and 2; Hu776: ToxCast plates 3 and 4). Each preparation of human hepatocyte cultures was treated with respective vehicle control, medium only control, set of six positive controls/reference chemicals for the five hepatic receptor pathways, and a subset of eight of the ToxCast chemicals (indoxacarb, pyrithiobac-sodium, norflurazon, cyhalofop-butyl, methomyl, thiram, acetochlor, and propiconazole). These replicate data, coupled with internal replicates designed within the blinded ToxCast chemical library, provided additional data to evaluate interindividual differences between hepatocyte preparations and their potential impact on chemical profiles.Cell morphology and integrity were evaluated using phase-contrast microscopy as an indicator of hepatocyte cell health (Tyson & Green, 1987). Cultures for each treatment group (i.e., media, vehicle [0.2% DMSO], positive control inducers [multiple concentrations], and the ToxCast chemicals [multiple concentrations]) were observed and cell morphology was assessed relative to vehicle control cultures at each harvest time point (0, 6, 24, or 48 h). […] Images were evaluated at the conclusion of the study to assess changes in cell integrity and account for the effects of chemical exposure on uncharacteristic changes in concentration-dependent gene expression profiles. The results from these determinations of apparent cytotoxicity were annotated (yes/no) alongside the corresponding qNPA data for reference.At the conclusion of each treatment period, hepatocyte cultures (96-well) were washed with 1 volume of HBSS, lysed by addition of 25 ul ArrayPlate lysis buffer (HTG, Tucson, AZ), and 70 ul/well of Denaturation Oil, denatured by incubation at 95C for 10 min, and frozen at approximately -70C until analysis by nuclease protection assay (qNPA) (Roberts et al., 2007). For qNPA analysis, cell lysates were thawed at 50C for approximately 30 min, qNPA probes were added, and samples were incubated at 95C for 10 min to begin the detection process by denaturing the target RNA, dissociating the duplexes and secondary structure hybridization. At the conclusion of the hybridization period, S1 nuclease reagent was added to each sample to digest all nonprotected nucleotides at 50C for 60-90 min. […]

Row | SMILES | outcome | AC50
1 | CCOC(=O)NCCOc1ccc(Oc2ccccc2)cc1 | inactive | 
2 | COc1c(Cl)ccc(Cl)c1C(=O)O | inactive | 
3 | CCCCCOC(=O)COc1cc(N2C(=O)C3=C(CCCC3)C2=O)c(F)cc1Cl | inactive | 
4 | COC(=O)CSc1cc(N=c2sc(=O)n3n2CCCC3)c(F)cc1Cl | inactive | 
5 | CCOC(=O)COc1cc(-n2ncc(C(F)(F)F)c(C)c2=O)c(F)cc1Cl | inactive | 
6 | CSC(=O)c1cccc2nnsc12 |  | 20 µM (active)
7 | CC1(C)C(C=C(Cl)Cl)C1C(=O)OCc1cccc(Oc2ccccc2)c1 (stereo unspecified) | inactive | 
8 | O=C(Nc1ccc([N+](=O)[O-])cc1Cl)c1cc(Cl)ccc1O |  | 7.01 µM (active)
9 | CCOC(=O)[C@H](C)Oc1ccc(Oc2nc3ccc(Cl)cc3o2)cc1 | inactive | 
10 | CCOC(=O)C(C)Oc1ccc(Oc2nc3ccc(Cl)cc3o2)cc1 (stereo unspecified) | inactive | 
11 | COC(=O)c1ccc(CNS(C)(=O)=O)cc1S(=O)(=O)NC(=O)Nc1nc(OC)cc(OC)n1 | inactive | 
12 | c1ccc2[nH]c(-c3cscn3)nc2c1 |  | 0.226 µM (active)
13 | CCCN(CCC)C(=O)SCC | inactive | 
14 | CC(C)(c1ccc(O)cc1)c1ccc(O)cc1 | inactive | 
15 | CCCN(CCC)c1c([N+](=O)[O-])cc(C(F)(F)F)c(N)c1[N+](=O)[O-] |  | 3.83 µM (active)
16 | COC(=O)c1ccccc1C(=O)O |  | 0.117 µM (active)
17 | S=C([S-])NCCNC(=S)[S-].[Mn+2] | inactive | 
18 | COC(=O)c1cccc(C)c1S(=O)(=O)NC(=O)Nc1nc(OCC(F)(F)F)nc(N(C)C)n1 |  | 5.36 µM (active)

Row | SMILES | outcome | AC50
19 | N#CSCSc1nc2ccccc2s1 |  | 4.74 µM (active)
20 | COC(=O)c1c(Cl)nn(C)c1S(=O)(=O)NC(=O)Nc1nc(OC)cc(OC)n1 | inactive | 
21 | c1ccc(Nc2ccccc2)cc1 | inactive | 
22 | CCN(Cc1c(F)cccc1Cl)c1c([N+](=O)[O-])cc(C(F)(F)F)cc1[N+](=O)[O-] |  | 0.786 µM (active)
23 | CCCCOCCOCCOCc1cc2c(cc1CCC)OCO2 |  | 2.56 µM (active)
24 | CCCCCCC(C)OC(=O)COc1nc(F)c(Cl)c(N)c1Cl (stereo unspecified) | inactive | 
25 | COC(=O)c1ccccc1S(=O)(=O)NC(=O)Nc1nc(OC(F)F)cc(OC(F)F)n1 |  | 0.0569 µM (active)
26 | CC(C)(C)[C@@H](O)[C@@H](Cc1ccc(Cl)cc1)n1cncn1 |  | 12.1 µM (active)
27 | O=C(O)C1(C(=O)Nc2ccc(Cl)cc2Cl)CC1 | inactive | 
28 | COc1nc(C)nc(NC(=O)NS(=O)(=O)c2ccccc2OCCCl)n1 | inactive | 
29 | CN(C)C(=O)Nc1ccc(Cl)c(Cl)c1 |  | 4.24 µM (active)
30 | Cc1nn(C)c(Oc2ccccc2)c1C=NOCc1ccc(C(=O)OC(C)(C)C)cc1 | inactive | 
31 | CCNc1nc(N)nc(Cl)n1 | inactive | 
32 | Oc1ccc(C(c2ccc(O)cc2)C(Cl)(Cl)Cl)cc1 | inactive | 
33 | C=CCOC(Cn1ccnc1)c1ccc(Cl)cc1Cl (stereo unspecified) |  | 1.07 µM (active)
34 | COC(=O)c1ccc(I)cc1S(=O)(=O)NC(=O)Nc1nc(C)nc(OC)n1 | inactive | 
35 | CCCCOC(=O)[C@@H](C)Oc1ccc(Oc2ccc(C(F)(F)F)cn2)cc1 |  | 20 µM (active)
36 | CCCCC(CC)CN1C(=O)C2C3C=CC(C3)C2C1=O (stereo unspecified) |  | 20 µM (active)
